Records with an inconclusive call do not appear. A call without a number means that no potency is given here. Activity calls are given as the source filed them. Calls follow the shape of the dose curve; as a rule, active = well fitted curve in the direction sought with a large enough effect in the repeat runs; inconclusive = weak or mixed curves; inactive = no such curve, though single readings can be large; an effect the other way counts as inactive or inconclusive.
Experiment: A CellTox Green Cytotoxicity Assay to monitor cytotoxicity in HepG2 cells - 40 hour (AID 1224879); also: nearly all actives have a fitted effect of over 40% in size; also: potency is read from the fitted curve at half-maximal effect
Conditions: CellTox Green fluorescence; series mostly up to 76.8 µM
Procedure, shortened: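 First, HepG2 cells (600/well) mixed with reagent were plated; second, after 5 h at 37 C they received compounds via pintool; third, fluorescence was measured at 0 h through 40 h at 8 h intervals.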

| Structure (SMILES) | Potency |
| --- | --- |
| CN1CCC[C@@H]1Cc1c[nH]c2ccc(CCS(=O)(=O)c3ccccc3)cc12 | inactive |
| Cc1ncc(CO)c(CN)c1O | inactive |
| CCCN(CCC)C(=O)C(CCC(=O)O)NC(=O)c1ccccc1 (stereo not given) | inactive |
| CCN[C@H]1CN(CCCOC)S(=O)(=O)c2sc(S(N)(=O)=O)cc21 | inactive |
| COC(=O)C(C)O (stereo not given) | inactive |
| OCc1ccccc1O | inactive |
| O=C(C(Cl)Cl)N1CCOC12CCCCC2 | inactive |
| CCN(CC)C(=O)N(CC)CC | inactive |
| COc1ccccc1N1CCN(CCCNc2cc(=O)n(C)c(=O)n2C)CC1 | inactive |
| CC(=O)O[C@H]1CC[C@@]2(C)C(=CC[C@@H]3[C@@H]2CC[C@]2(C)C(C(C)=O)=CC[C@@H]32)C1 | inactive |
| Cn1cnc2c(F)c(Nc3ccc(Br)cc3Cl)c(C(=O)NOCCO)cc21 | 37.9 nM (active) |
| ClC(Cl)Cl | inactive |
| CCCOc1ccc2c(c1)CC[C@@H]1[C@@H]2CC[C@]2(C)C(OC)CC[C@@H]12 (stereo not given in full) | inactive |
| CCN(CC)CC1CCCCN1CC(=O)N1c2ccccc2C(=O)Nc2cccnc21 (stereo not given) | inactive |
| CCCCCCC | inactive |
| CCOC(=O)C1CC(=O)C(=C(O)C2CC2)C(=O)C1 (stereo not given) | inactive |
| CC(=O)Nc1ccc(C)c(Cl)c1 | inactive |
| CCOC(=O)C(Br)c1ccccc1 (stereo not given) | inactive |
| CCOc1ccc2nc(N)sc2c1 | inactive |
| CCCC(CCC)(C(=O)OCC)C(=O)OCC | inactive |
| CCC/C=C/CO | inactive |
| CC(=O)OC(C)OC(C)=O | inactive |
| OC[C@H]1O[C@@H](O[C@H]2[C@H](O)[C@@H](O)[C@H](O)O[C@@H]2CO)[C@H](O)[C@@H](O)[C@H]1O | inactive |
| CC(C)S | inactive |
| CCN(CC)CCNC(=O)COc1ccc(Cl)cc1 | inactive |
| COc1ccc(S(=O)(=O)Nc2nnc(CC(C)C)s2)cc1 | inactive |

Experiment: qHTS RealTime-Glo MT Cell Viability Assay in HEK293 cells - 0 hour (AID 1224880); also: top concentration of the series differs between compounds; nearly all actives have a fitted effect of over 45% in size
Conditions: RealTime-Glo luminescence; series mostly up to 76.8 µM
Procedure, shortened: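 600 HEK293 cells per well, dispensed already mixed with RealTime-Glo MT reagents. Compound dosing came 5 h later. The same wells were read for luminescence at 0, 8, 16, 24, 32 and 40 h of exposure at 37 C.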

| Structure (SMILES) | outcome |
| --- | --- |
| CN1CCC[C@@H]1Cc1c[nH]c2ccc(CCS(=O)(=O)c3ccccc3)cc12 | inactive |
| O=Cc1ccc(F)c(Br)c1 | inactive |
| Cc1ncc(CO)c(CN)c1O | inactive |
| N#CSCC(=O)O | inactive |
| CCCN(CCC)C(=O)C(CCC(=O)O)NC(=O)c1ccccc1 (stereo not given) | inactive |
| CCN[C@H]1CN(CCCOC)S(=O)(=O)c2sc(S(N)(=O)=O)cc21 | inactive |
| Cc1ccc(C=O)s1 | inactive |
| COC(=O)C(C)O (stereo not given) | inactive |
| CCOC(=O)NCCC[Si](OCC)(OCC)OCC | inactive |
| OCc1ccccc1O | inactive |
| O=C(C(Cl)Cl)N1CCOC12CCCCC2 | inactive |
| CCN(CC)C(=O)N(CC)CC | inactive |
| O=C1CCCc2ccccc21 | inactive |
| COc1ccccc1N1CCN(CCCNc2cc(=O)n(C)c(=O)n2C)CC1 | inactive |
| CC(=O)O[C@H]1CC[C@@]2(C)C(=CC[C@@H]3[C@@H]2CC[C@]2(C)C(C(C)=O)=CC[C@@H]32)C1 | inactive |
| FC(F)(F)C(F)(F)C(F)(F)C(F)(F)C(F)(F)C(F)(F)C(F)(F)C(F)(F)Br | inactive |
| Cn1cnc2c(F)c(Nc3ccc(Br)cc3Cl)c(C(=O)NOCCO)cc21 | inactive |
| ClC(Cl)Cl | inactive |
| CCCOc1ccc2c(c1)CC[C@@H]1[C@@H]2CC[C@]2(C)C(OC)CC[C@@H]12 (stereo not given in full) | inactive |
| CCN(CC)CC1CCCCN1CC(=O)N1c2ccccc2C(=O)Nc2cccnc21 (stereo not given) | inactive |

| Structure (SMILES) | outcome |
| --- | --- |
| O=C(Cl)c1cccc([N+](=O)[O-])c1 | inactive |
| Cc1cc(NS(=O)(=O)c2ccc(N)cc2)nc(C)n1 | inactive |
| CCCCCCC | inactive |
| CCOC(=O)C1CC(=O)C(=C(O)C2CC2)C(=O)C1 (stereo not given) | inactive |
| CC(=O)Nc1ccc(C)c(Cl)c1 | inactive |
| CCCCCCCCc1ccc(S(=O)(=O)O)cc1 | inactive |
| CCOC(=O)C(Br)c1ccccc1 (stereo not given) | inactive |
| CCOc1ccc2nc(N)sc2c1 | inactive |
| CCCC(CCC)(C(=O)OCC)C(=O)OCC | inactive |
| CCC/C=C/CO | inactive |
| CC(=O)OC(C)OC(C)=O | inactive |
| OC[C@H]1O[C@@H](O[C@H]2[C@H](O)[C@@H](O)[C@H](O)O[C@@H]2CO)[C@H](O)[C@@H](O)[C@H]1O | inactive |
| CC(C)S | inactive |
| Clc1cccc(-c2cc(Cl)cc(Cl)c2)c1 | inactive |
| CCC1(C)NC(=O)NC1=O (stereo not given) | inactive |
| CCN(CC)CCNC(=O)COc1ccc(Cl)cc1 | inactive |
| CN(C)Cc1ccccc1 | inactive |
| COc1ccc(S(=O)(=O)Nc2nnc(CC(C)C)s2)cc1 | inactive |
| O=c1[nH]cnc2c1ncn2[C@@H]1O[C@H](CO)[C@@H](O)[C@H]1O | inactive |
